± gives the standard deviation of the averaged measurements. Over roughly 25,000 sequences, “ln(normalized median fluorescence intensity)” has its median near 8.9; the highest 2% begin near 10. The sample as a whole holds a higher share of the highest values than the screen did.
Each sequence was assayed on PfAP2-LT AP2 domain (GST-tagged) (assay: gcPBM binding intensity (ln(normalized median fluorescence intensity)); higher = stronger DNA binding).
Method in brief: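 DNA-binding domains from P. falciparum, fused to GST and produced in E. coli, were put on an Agilent 4 × 180k double-stranded probe array for 1 h in 1× PBS holding 1% milk, 0.2 mg/ml BSA, 0.5% salmon testes DNA and 0.03% Triton X-100. Probes were primer-extended, 36 bp long and drawn from intergenic genomic regions, with negative controls included. After Alexa488 anti-GST antibody detection and a 488 nm scan, binding intensity was set as the highest Masliner-normalised natural-log median intensity across replicate spots of either probe orientation.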

| Sequence | gcPBM binding intensity (ln) |
| --- | --- |
| TGTATATATTTGTGCACACCAAAGTTTGATTTTATT [CACACA_site1860] | 9.3 ± 0.42 |
| ACATCAAGCAGACACACACACACACCCACCCACCGA [CACACA_site371] | 10.4 ± 0.11 |
| AACACACACATATATATATATATATATATATATATA [GTGCAC_negctrl_site573] | 10.5 ± 0.13 |
| AACATTATAAGACACACACACACATATATAAATATA [CACACA_site6622] | 10.2 ± 0.38 |
| AACAGAATAATACTAAATGAACGATTTCTCTTTATG [GTGCAC_negctrl_site376] | 8.6 ± 0.51 |
| TAAAATAAAACAAACACACACACACGGACACAAAAA [CACACA_site7754] | 10.4 ± 0.34 |
| AAATAACATAATAAGGGTACATTAATTTCGATAATG [XGTACX_site835] | 8.77 ± 0.4 |
| TATGTGCACCCATGTACATGCGGACATATGTTATAT [TGCATGCA_site383] | 9.04 ± 0.42 |
| AAAAAATATTGAAGTACACACATTATGAACTTTTTT [CACACA_site1733] | 8.78 ± 0.42 |
| AGCACACCCACAAAAACACACACAAAGGTGTTCTTA [CACACA_site8355] | 9.39 ± 0.42 |
| TTTAGAGAAGTCAAGTGTACATATAAAATAATTCAC [XGTACX_site4997] | 8.65 ± 0.35 |
| TAAAAGTAAAGACATGCATGCATTGGTATCTTTTAC [TGCATGCA_site665] | 8.95 ± 0.35 |
| AAAAAAAACAGACACACACACATACAAAATATATAT [CACACA_site1449] | 9.79 ± 0.3 |
| GAATACATAATAACATGTACACACATTCTTCTATAA [XGTACX_site8725] | 9.01 ± 0.36 |
| AATACCCATATCTTCACACATACATAATAAATTATA [CACACA_site5367] | 8.81 ± 0.36 |
| ATTTATATGTAGATGTGTACTTAATTGTAATGTGTT [XGTACX_site6422] | 8.95 ± 0.45 |
| TTAAACTTGAAACACACACACACACCCATATAAAAA [CACACA_site758] | 10.1 ± 0.064 |
| TATATATATATATATACACACACACTAATAAAAAAA [CACACA_site8426] | 9.65 ± 0.057 |
| TTTGTGCCTATAAATTAACACACAGAAATATATAGA [CACACA_site8175] | 9.06 ± 0.28 |

| Sequence | gcPBM binding intensity (ln) |
| --- | --- |
| TACGCTCCCAGACACACACACACACCGATATAATAT [CACACA_site8098] | 9.89 ± 0.23 |
| TAATAAATGACAAATTAACACACATATATTATATAT [CACACA_site9294] | 8.98 ± 0.36 |
| TTGAAAATACAAAATTGTACAAAGATTTAAATAAAA [XGTACX_site1182] | 8.7 ± 0.49 |
| TATTTTTTAAAAATGGGTACACATAAATAAATAAAT [XGTACX_site7643] | 8.58 ± 0.45 |
| GTGCTAAAAGTATATGCACACACATATATATGCACA [CACACA_site8472] | 9.42 ± 0.31 |
| AAAATTATTTTTATGTGTACTTATTTATTATTTATA [XGTACX_site6665] | 8.79 ± 0.46 |
| AAAGATAATATATGCACACATATAAATATATAAATA [CACACA_site3477] | 9.07 ± 0.43 |
| CATAAAATATAAAACACACACACATATATATATATA [CACACA_site223] | 10.1 ± 0.28 |
| GAATAAAAATTTTAATGTACATATTTTTTATTTATA [XGTACX_site8935] | 8.41 ± 0.49 |
| GATACATAGAAACACACACACATACATATATACATA [CACACA_site3438] | 9.92 ± 0.26 |
| AATTTTCTACAAATGTGTACTAAATAAAATATTACT [XGTACX_site7175] | 8.63 ± 0.39 |
| GCGTTGTTTTTAAAAAGTACATTTTTATATAAGTTA [XGTACX_site8780] | 8.54 ± 0.46 |
| TAATTATATAAATACACACACATACACCCAAATAAA [CACACA_site5819] | 9.8 ± 0.2 |
| GTACATACATAAAACACACACATATATATATATATA [CACACA_site1826] | 10.17 ± 0.071 |
| ACAATAAACATATATACACACACAAAAAAAAAAACA [CACACA_site8033] | 9.64 ± 0.33 |
| TAAATTAAAAAACACACACACAAAAAAAAAAAAAAA [CACACA_site2263] | 9.41 ± 0.51 |
| ATATATAATATATATGCATGTGACATTAATAATATA [TGCATGCA_site880] | 8.81 ± 0.4 |
| AATAAGTATACACATACACACACACCCAAAAAAAAA [CACACA_site8034] | 10 ± 0.39 |
| TATATAATTATAAGAACACACATATATATATATATA [CACACA_site2472] | 9.6 ± 0.16 |

| Sequence | gcPBM binding intensity (ln) |
| --- | --- |
| GGCATACACGAACACACACACACACGCACATATATA [CACACA_site6426] | 10.5 ± 0.36 |
| AAAAAAAACAAACACACACACAAATATTTATATATT [CACACA_site436] | 9.63 ± 0.22 |
| TAAAAAAAAACATGATGTACATAAAATTTTTTACTT [XGTACX_site7056] | 8.59 ± 0.47 |
| AAGAAAAAAAAAAAAACACACATATATATATATATA [CACACA_site2027] | 10.1 ± 0.14 |
| TTTAAATACAGACATACACACATACACGCACATATA [CACACA_site6400] | 9.49 ± 0.37 |
| AAGCATACATCAAGCACACACACACCCACACCCACA [CACACA_site372] | 10.3 ± 0.42 |
| TTTATTTATTAATACACACACACACGCCCACAAAAT [CACACA_site6253] | 9.995 ± 0.05 |
| ATATTTATGGAATATACACACATGTATAATTACATA [CACACA_site7045] | 8.83 ± 0.4 |
| TCATCATATTATATATGTACATATATAATAATTTAT [XGTACX_site1625] | 8.62 ± 0.42 |
| TTTTTTTTTTTAAGGTGTACAATAAAAATTTATGCA [XGTACX_site8860] | 8.23 ± 0.35 |
| ACATTCTATACATACACACCCACACCCAAAAAAAAA [CACACA_site863] | 9.59 ± 0.042 |
| AAAAAAATATATATATATATATATATATATATATAT [TGCATGCA_negctrl_site7] | 9.605 ± 0.064 |
| TACACCCACCAACACACACACACACCCAAAAAAAAA [CACACA_site498] | 10.1 ± 0.14 |
| GTATGTATGTATGTATGTACGTATGTATGTATATAT [XGTACX_site3369] | 9.2 ± 0.36 |
| TCGTAAACATATTGAAAAATATAAAAAGGGGTAATA [CACACA_negctrl_site619] | 8.71 ± 0.56 |
| CACCCCCACAGACACACACACACACCCATATATATA [CACACA_site364] | 10.45 ± 0.042 |
| ATATATATATATATATATATATATATATTTATATAT [GTGCAC_negctrl_site180] | 9.39 ± 0.042 |
| CACTAAAATAAACACACACACACACCGATATATATA [CACACA_site9379] | 9.96 ± 0.014 |

Reference: the supplement of paper PMC11417369
